IC50 data for 108 compounds are collected here from PubChem BioAssay AID624351 (Southern Research Specialized Biocontainment Screening …, 2012).

The whole screen tested about 2,400 compounds, of which about 1,400 (58%) were called active.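 Rule for the calls: active = inhibition of 30% or more at any tested dose; inconclusive = primary hits over the limit that were never retested; inactive = the rest.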 The set was probably picked from earlier hits. The list shows a part of the results.

The nature of this assay: ADP Hunter readout inhibition without MgcRacGAP – biochemical, coupled enzyme counter-screen, artefact control for MgcRacGAP inhibitor project, dose response (AID 624351).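 Note: signal is the ADP detection kit reading of free GDP without any GAP enzyme.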 The note with it: fluorescence, no MgcRacGAP; series mostly up to 80 µM.
Usually IC50 stands for the concentration that gives 50% inhibition. On to `COc1cc2nc(=S)n3[nH]c(CCn4nc(C)cc4C)nc3c2cc1OC`, for which the IC50 is 19.6 µM (active). With `O=C(c1ccccc1)c1ccc(C(=O)N2CCN(c3ccc(O)cc3)CC2)cc1`, the IC50 is 39 µM (active).

In the case of `COc1ccc(NC(=O)c2cccc(-c3ccc(O)cc3)c2)cn1`, the IC50 was 41.2 µM (active).

Consider `O=C(N/N=C/c1ccc(O)c(O)c1)C1c2ccccc2Oc2ccccc21`, for which the IC50 was 51 µM (active).

For the compound `CC(=C/c1ccccc1)/C=N/n1c(-c2ccco2)n[nH]c1=S`, the IC50 is 66.7 µM (active). For the compound `CSc1nc(O)c(/C=C2\C=Nc3ccccc32)[nH]1`, the IC50 is 33.2 µM (active). Next, `CN=c1scc(C)n1/N=C/c1ccc(O)cc1`: 19.3 µM (active); `Oc1ccc(-c2csc(Nc3ccccn3)n2)c(O)c1`: 63.3 µM (active); `Cc1nc2ccccc2n2c(O)c(CC(=O)O)cc12`: 33 µM (active). The same measure for `COc1ccc(NC(=S)NNS(=O)(=O)c2ccc3ccccc3c2)c(OC)c1`: “inactive”. The same measure for `O=C(/C=C/c1ccc([N+](=O)[O-])cc1)/C=C/c1ccco1`: “inactive”; for `CCc1cc(/C(Cc2ccccn2)=N\O)c(O)cc1O`: 32.1 µM (active).

Regarding `CCOC(=O)c1c(C)n(-c2ccc(C)cc2)c2ccc(OCC(O)CNCC3CCCO3)cc12` (stereo not drawn), the IC50 entry is “inactive”. Regarding `O=C(O)C1CSC(c2ccco2)N1` (stereo not drawn), the IC50 entry is “inactive”. The same measure for `CC1=NN(c2ccccc2)C(=O)/C1=C/C=C/C=C/N(C)C`: 68.9 µM (active). For the compound `COc1ccc(CN(C)CC(=O)Nc2ccc(Cl)cc2C(F)(F)F)c(OC)c1`, the IC50 result is “inactive”. The same measure for `COc1ccc(S(=O)(=O)N2CCC(N3CCN(c4ccccc4OC)CC3)CC2)cc1`: “inactive”. Next, `Nc1ccc(N=Nc2ccc(O)cc2)c(N)n1`: 10.2 µM (active); `COc1cc(OC)cc(C(=O)N2CCN(Cc3ccc4c(c3)OCO4)CC2)c1`: “inactive”. Next, `COc1ccc(OCCn2ccnc2C)cc1`: “inactive”. For `CCOc1cc(/C=N/NC(=O)c2ccc(NC(=O)C3CC3)cc2)ccc1O`, the IC50 was 83.2 µM (active). The same measure for `COc1cccc(/C=C2\C(=O)C(=O)c3ccccc32)c1`: “inactive”. For `ON=C1c2ccccc2-c2ccc(O)cc21`, the IC50 was 36.5 µM (active).

For `O=c1[nH][nH]cc1C=Nc1cc(Cl)ccc1O`, the IC50 is 46 µM (active). The same measure for `Nc1c(/C=C2/C=CC(=O)C(O)=C2)c(=O)nc2sc(CC(=O)N3CCOCC3)nn12`: 67.8 µM (active); for `O=C(CSc1nnnn1-c1ccc(F)cc1)c1ccc(O)c(O)c1`: 77.2 µM (active); for `COc1cc(CN2CCN(c3ccccc3F)CC2)cc(OC)c1O`: “inactive”. Next, `Nc1ccc(N2CCN(c3cccc(Cl)c3)CC2)cc1`: 18.6 µM (active); `CCc1nnc(NC(=O)CSCc2cc(=O)n3ccsc3n2)s1`: “inactive”. Next, `COc1cc(/C=C2\C(=O)N(c3cccc(C(=O)O)c3)N=C2C)ccc1OCc1ccccc1`: “inactive”; `CCN=c1scc(C)n1/N=C/c1cc(Br)c(O)c(OC)c1`: 28.7 µM (active); `C=CCN=c1scc(C)n1/N=C/c1ccc(O)c(O)c1`: 15.4 µM (active). Consider `COc1ccc2[nH]c3c(=O)n(Cc4ccc(C(=O)N5CCC(C(N)=O)CC5)cc4)c(=S)[nH]c3c2c1`, for which the IC50 is 37.6 µM (active).

On to `COc1cc(/C=C(\C#N)c2nc3ccccc3[nH]2)ccc1O`, for which the 50% inhibitory concentration (IC50) was 14.8 µM (active).

As for `C=CCn1c(SCC(=O)Nc2ccc(O)cc2)nc2sc(CC)cc2c1=O`, the IC50 is 37.1 µM (active). The same measure for `Nc1ccc(N(c2ccccc2)c2ccc(N)cc2)cc1`: 9.3 µM (active); for `CCCCN(CC)CCNC(=O)CCC(=O)Nc1ccc2nc(N3CCN(C)CC3)cc(C)c2c1`: “inactive”. Next, `CCOC(=O)C(NC(=O)N(C)C)(Nc1sc(C)c(CC)c1C#N)C(F)(F)F` (stereo not drawn): “inactive”; `COc1ccc(OC(=O)C2CC(=O)N(c3ccc(C)cc3)C2)cc1` (stereo not drawn): “inactive”. Next, `CCCC1=NN2C(=N)/C(=C\c3ccc(SCc4ccco4)o3)C(=O)N=C2S1`: “inactive”; `Cc1[nH]n(-c2ccccc2)c(=O)c1/C=N/N(C)c1ccccc1`: 15 µM (active); `CCN(CC)c1ccc(NC(=O)C2=CC=CN3CCS(=O)(=O)N=C23)cc1`: 74.2 µM (active). Regarding `CCCCn1c(SCC(=O)c2ccc(O)c(O)c2)nc2ccsc2c1=O`, the IC50 was 45.9 µM (active).

Regarding `CCC(=O)Nc1ccc(Nc2ccccc2)cc1`, the IC50 is 55.9 µM (active). The same measure for `CCOc1cc(/C=C2\C(=O)N(Cc3ccco3)C(C)=C2C(=O)OC)ccc1O`: 68.7 µM (active); for `COc1ccc(-c2ncc3ccccn23)cc1OC`: “inactive”; for `CSc1ccc(CN2CCC(N3CC(C)OC(C)C3)CC2)cc1` (stereo not drawn): “inactive”. The same measure for `O=C(CSc1nnc(C2CC2)n1C1CC1)N1CCN(c2ccc(O)cc2)CC1`: 45.6 µM (active); for `CN(c1ccc(O)cc1)c1nc(-c2ccccc2)cs1`: 53.7 µM (active); for `O=C(CNC(=O)c1cccs1)N/N=C/c1ccc(O)cc1O`: 60.5 µM (active). The same measure for `CN(C)c1ccc(C=Cc2cnccn2)cc1`: 53 µM (active); for `Cc1cc(O)ccc1Nc1nc(-c2cccs2)cs1`: 44 µM (active).

`Nn1c(=S)[nH]c2sc3c(c2c1=O)CCCC3`: the IC50 was 67.3 µM (active).

Consider `CCN(CC)Cc1cc(Nc2c3ccccc3nc3c4ccccc4n(C)c23)cc(CN(CC)CC)c1O`, for which the IC50 was 20.9 µM (active). Next, `CCOc1cc(/C=C2\SC(N)=NC2=O)ccc1O`: 55.5 µM (active); `CCN(c1ccccc1)S(=O)(=O)c1ccc(N2CCN(c3ccc(O)cc3)CC2)nc1`: 53.5 µM (active); `COc1ccc2nc3cc(Cl)ccc3c(Nc3ccc(O)c(CN4CCN(C)CC4)c3)c2c1`: 82 µM (active). The same measure for `C/C(=N\NC(=O)c1cccc(N/N=C(\C)c2cc(O)ccc2O)c1)c1cc(O)ccc1O`: 75.5 µM (active); for `Cc1cccc(CN2CCN(Cc3ccco3)CC2)c1`: “inactive”. Next, `CC1(C)C2CCC(CN=C(N)CSS(=O)(=O)O)C1C2` (stereo not drawn): “inactive”; `CCN1CCN(CC(=O)Nc2cc(C(F)(F)F)ccc2OCCOC)CC1`: “inactive”.

Regarding `Clc1ccc(CNc2ccc(N3CCN(Cc4ccccc4)CC3)cc2)cc1`, the IC50 was 30.3 µM (active). `CN1CCCN(Cc2ccccc2C(F)(F)F)CC1`: the IC50 entry is “inactive”. Next, `CCN(CC)S(=O)(=O)c1cccc(NC(=O)CNC2CCCCCC2)c1`: “inactive”; `Oc1ccc(/C=N/NC(=S)NCc2ccco2)cc1`: 44.4 µM (active); `O=C1CC(c2ccccc2)CC(O)=C1C=Nc1ccc(O)cc1` (stereo not drawn): 28.9 µM (active). With `Clc1nc(NCc2cccnc2)nc(N2CCOCC2)n1`, the IC50 result was “inactive”.

Regarding `CC(C)CN(Cc1c(O)ccc2ccccc12)CC(C)C`, the IC50 is 53.2 µM (active).

Turning to `Cc1nonc1C(=O)N/N=C/c1ccc(O)c(O)c1`, the IC50 was 17.7 µM (active). The same measure for `COc1cc2c(cc1NC(=O)C(Cl)Cl)-c1ccc(NC(=O)C(Cl)Cl)cc1C2`: 71.4 µM (active). Next, `COc1cc(/C=N/NC(=S)NCCN2CCOCC2)ccc1O`: 21.8 µM (active). The same measure for `COc1ccc(-n2c(SCC(=O)C(C)(C)C)nc3c(sc(=S)n3-c3ccccc3)c2=O)c(OC)c1`: “inactive”; for `Cc1c(N(C)C)nc2ccccc2c1N`: “inactive”; for `CS(=O)(=O)N1CCN(C2C3CC4CC(C3)CC2C4)CC1` (stereo not drawn): “inactive”. In the case of `O=c1cc(-c2ccc(O)c(O)c2)oc2cc(O)c(C3OC(CO)C(O)C(O)C3O)c(O)c12` (stereo not drawn), the IC50 is 45.9 µM (active). The same measure for `Cc1ccc(CN2CCN(Cc3ccco3)CC2)cc1`: “inactive”; for `O=c1oc(-c2ccc(O)c(O)c2)cc2cccc(O)c12`: 20.7 µM (active); for `COc1cc(/C=C/C(=O)OCC(=O)NC2CCS(=O)(=O)C2)ccc1O` (stereo not drawn): 43.2 µM (active).

`CCN1CCCC1CNCC(=O)Nc1ccc(OC(F)(F)F)cc1` (stereo not drawn): the IC50 entry is “inactive”. The same measure for `CCOc1ccccc1CN1CCC(N2CCOCC2)CC1`: “inactive”; for `CC(C(=O)Nc1ccccc1C(F)(F)F)N1CCN(C)CC1` (stereo not drawn): “inactive”; for `Oc1ccccc1C=NC1=NN(c2cccc(C(F)(F)F)c2)CC1`: 16.9 µM (active). With `COCC(C)NCc1ccc(OC)c(Br)c1` (stereo not drawn), the IC50 entry is “inactive”. Next, `COc1ccccc1C(=O)N1CCN(Cc2cccnc2)CC1`: “inactive”; `COc1ccc(-c2cc3ccccc3n2CC(O)CN2CCCCC2)cc1` (stereo not drawn): “inactive”. In the case of `Cc1cc(O)c(C)c(O)c1/C=N/NC(=O)c1cccnc1`, the IC50 was 77.5 µM (active). Next, `CCOCCCNC(=S)N1CCN(Cc2ccc3c(c2)OCO3)CC1`: “inactive”. Next, `CN(C)c1ccc(N/C=C/C(=O)C(C)(C)C)cc1`: 7.04 µM (active); `O=C(CN1CCc2ccccc2C1)Nc1ccccc1C(F)(F)F`: “inactive”; `Cc1ccc(NC(=O)CN(C)C2CCCCC2)cc1Br`: “inactive”.

Take `S=c1[nH]nc(-c2cccnc2)n1/N=C/c1cccs1`: the IC50 was 42.7 µM (active).

Regarding `COc1ccc(N2CCN(C(c3cccs3)C(C)NC(=O)c3ccco3)CC2)cc1` (stereo not drawn), the IC50 result is “inactive”. The same measure for `N#CC1=C(S)N(c2ccccc2)C(c2ccc(-c3cccc(Cl)c3)o2)NC1=O` (stereo not drawn): “inactive”; for `Cc1ccc(-c2ccc(/C=C3\C(=O)ON=C3c3ccccc3)o2)c([N+](=O)[O-])c1`: “inactive”. The same measure for `COc1cc2c(cc1OC)C(c1cc(Br)c(OC)c(OC)c1)CC(=O)N2` (stereo not drawn): “inactive”; for `CN(C)c1ccc(NS(=O)(=O)c2ccc(Cl)cc2)cc1`: 33.7 µM (active); for `COc1ccc(CN2CCN(CCCCOc3ccc(Cl)cc3)CC2)c(OC)c1OC`: “inactive”. With `CCCc1nc2ccccc2c(=O)n1/N=C/c1ccc(O)c(O)c1`, the IC50 is 41.7 µM (active). The same measure for `Cn1cccc1/C=C1\SC(=Nc2ccc(O)cc2)NC1=O`: 62.7 µM (active); for `CN(c1ccccc1)S(=O)(=O)c1cccc(C(=O)NCCc2ccc(O)c(O)c2)c1`: 71 µM (active).

Regarding `O=C(CSc1nnnn1C1CC1)N1CCN(c2ccc(O)cc2)CC1`, the IC50 is 31.5 µM (active). Next, `CCc1nc(Nc2ccc(O)cc2)c2oc3ccccc3c2n1`: 19.4 µM (active); `Cc1c(Cl)sn(-c2ccc(Cl)cc2)c1=O`: “inactive”. In the case of `Cc1cc(C)c(OCCCCN(C)Cc2ccccc2)c(C)c1`, the IC50 entry was “inactive”. The same measure for `COCC(C)NCc1ccccc1C` (stereo not drawn): “inactive”; for `COc1cc(/C=N/NC(=O)c2cnccn2)ccc1O`: 25.9 µM (active). Next, `O=C(C[n+]1ccccc1)N/N=C/c1ccc(O)cc1`: 81.2 µM (active). Next, `O=C(Nc1cc(Br)c(O)c(Br)c1)c1cccc(NC(=O)c2ccco2)c1`: 81.3 µM (active).
